# Experimental data taken from PubChem BioAssay AID504834 (National Center for Advancing Translational Sciences (NCATS), 2011).
# About 22,000 (6.9%) of roughly 320,000 compounds were called active. Roughly 27% stayed inconclusive and do not appear here. The entries come from a sample that favours actives as a whole. A number with no mark means an inactive call. The call rests on the fitted dose curve; in most records, active means well fitted inhibition curve with a large enough effect; inconclusive means small, poorly fitted or top-dose-only effect, or another doubt; inactive means no such curve, though single readings can be large or run the other way.
# Assay: Primary qHTS for delayed death inhibitors of the malarial parasite plastid, 96 hour incubation
# Settings: P. falciparum luciferase reporter growth; series mostly up to 28.7 µM; activity change, negative = inhibition: at the top concentration
# Summary of the method: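 Infected RBCs, 2% Hct / 0.05% parasitemia final; luciferase-reporter P. falciparum; cpd 96 h, 37 C, 5% CO2; luciferase detection reagent; luminescence.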
# On the % scale 0 is the no-effect control and ±100 the full control effect; potency means the concentration at half of the fitted maximal effect.
Structure (SMILES),"activity change, negative = inhibition [%]",Potency
O=C(Nc1cccc([N+](=O)[O-])c1)c1ccc2c(c1)OCO2,200,–
CCOC(=O)c1cc(NC(=O)c2ccc(Cl)cc2)c(=O)oc1-c1ccccc1,0,–
COc1cccc(N2CC(NC(=O)c3ccc4ccccc4c3)CC2=O)c1 (stereo unspecified),-1.39,–
CC(C)N(Cc1ccccc1)C(=O)COC(=O)c1ccccc1SCC(=O)N1CCCC1,-14.6,–
O=C(Nc1cccc(F)c1)NC1CCCCCCC1,-19.5,–
COc1ccc(S(=O)(=O)N2CCN(C(=S)NCC3CCCO3)CC2)cc1OC (stereo unspecified),-5.09,–
COc1ccc(Cl)cc1C(=O)NNC(=S)NC1CCCC1,35,–
Cc1ccc2nc(C)c3c(c2c1)N(c1ccccc1)CC3,–,6.57 µM (active)
CSc1ccc(Cl)c(C(=O)OCC(=O)N2CCNC2=O)c1,-21.6,–
O=C(CCn1c(SCC(=O)c2ccccc2)nc2ccccc2c1=O)NCc1ccc(F)cc1,0,–
CCCC1=Nc2cc(C(=O)NCc3ccco3)ccc2Sc2ccccc21,–,2.94 µM (active)
Cc1ccc(CNC(=O)CSc2nnc3c(n2)[nH]c2ccc(F)cc23)cc1,19.9,–
CCCNC(=O)c1onc(CSc2ccc(F)cc2)c1C(=O)NC(C)C,–,11.7 µM (active)
Cc1nc2ccccc2c(=O)n1NC(=O)c1ccccc1,-8.41,–
Cn1c(=O)c2c(nc(Br)n2CCSc2nc3ccccc3o2)n(C)c1=O,21.3,–
CCOC(=O)c1ccc(NC(=O)CCn2c(=O)oc3ccccc32)cc1,6.94,–
O=C(NCc1cccc(Cl)c1)C1=CC=CN2CCS(=O)(=O)N=C12,-17.2,–
COC(=O)CN1C(=O)[C@H]2[C@@H](C3CC3)N3C(=O)CN(Cc4ccc(-c5ccccc5)cc4)C(=O)[C@@]3(Cc3ccccc3)[C@H]2C1=O,40.9,–
CCOc1cc(/C=N/NC(=O)c2cccc(S(=O)(=O)N3CCOCC3)c2)ccc1OCC(=O)N(C)C,3.33,–
O=C(CNS(=O)(=O)c1ccc2ccccc2c1)Nc1ccc(F)c(F)c1F,12.1,–
Cc1nc2ccccc2c(=O)n1NC(=O)c1ccc(Cl)c([N+](=O)[O-])c1,232,–
FCOC(C(F)(F)F)C(F)(F)F,117,–

Structure (SMILES),"activity change, negative = inhibition [%]",Potency
O=C(CCc1ccc(S(=O)(=O)N2CCOCC2)cc1)Nc1ccc2ccccc2c1,–,5.22 µM (active)
Cc1ccc(N(C(=O)CNC(=O)c2ccco2)C(C(=O)NC2CCCC2)c2ccncc2)cc1 (stereo unspecified),3.8,–
CN(C)C(=O)c1ccc(NC(=O)COC(=O)c2cc3c(s2)CCCCC3)cc1,-11.1,–
COc1cc([C@H](Cc2ccccc2)NC(C)=O)oc(=O)c1,–,2.94 µM (active)
CC(C)[C@H](NC(=O)N1CCn2c1nc1ccccc12)C(=O)NC1CC1,-13,–
Cc1nn(CCOc2ccc(Br)cc2)c(C)c1[N+](=O)[O-],–,13.1 µM (active)
Fc1ccccc1N=C1Nc2cccc3cccc1c23,5.56,–
O=C(/C=C/c1ccc2c(c1)OCCO2)c1ccc(O)cc1,144,–
COc1ccc(CCNC(=O)CCCCCNC(=O)N2CCn3c2nc2ccccc23)cc1OC,–,14.7 µM (active)
Cc1ccc(NC(=O)COC(=O)CN2CCCCCC2=O)c(C)c1,33.1,–
O=C(Nc1ccccc1N1CCOCC1)c1ccc(OCc2cscn2)cc1,-15.1,–
O=C(NCc1ccc2c(c1)OCO2)c1ccc(Cl)s1,20.2,–
O=C(CCC(=O)c1cccs1)NC1CCCCCC1,321,–
CC(C)NC(=O)N1CCN(c2ccncc2S(=O)(=O)N2CCCCC2)CC1,-11,–
CCOC(=O)C1CCN(C(=O)Cn2nc(C)c3c(C)n(-c4ccccc4)nc3c2=O)CC1,62.5,–
CCNC(=O)CC1C(=O)N(c2ccc(OC)cc2)C(=O)N1CCOC (stereo unspecified),94.5,–
COc1cccc(CNC(=O)Cn2c(=O)oc3cc(S(=O)(=O)N4CCCCC4)ccc32)c1,-26.1,–
O=C(CCc1ccccc1)Nc1cccc(-c2nnc(-c3ccco3)o2)c1,-9.05,–
O=C(NCCc1ccc(Cl)cc1)C1CCCN1C(=O)NCc1ccccc1 (stereo unspecified),34.6,–
Cc1ccc2[nH]c(=O)c(CN(C)S(=O)(=O)c3cccc4nonc34)cc2c1,-24.7,–
CCCn1nnnc1NCc1ccc(OC)cc1,21.1,–
COc1cc(OC)nc(N/N=C(\c2ccccc2)c2ccncc2)n1,–,5.22 µM (active)

Structure (SMILES),"activity change, negative = inhibition [%]",Potency
COc1ccc(CNC(=O)C(c2ccc(O)cc2)N(Cc2ccco2)C(=O)c2snc(C(N)=O)c2N)cc1 (stereo unspecified),-9.26,–
CC1CCN(c2c(NCc3ccc(C(=O)NCc4ccccc4)cc3)c(=O)c2=O)CC1,1.19,–
CS(=O)(=O)N1CCc2nc(-c3ccccc3)sc2C1,243,–
O=C(NCc1ccccc1)c1onc(CSc2nc3ccccc3[nH]2)c1C(=O)NCc1ccccc1,–,1.85 µM (active)
COc1ccccc1CN1CCN(Cc2cc(OC)c(OC)cc2OC)CC1,-11.7,–
CN(Cc1cccc2ncccc12)C(=O)CC1C(=O)NCCN1Cc1ccc(F)cc1 (stereo unspecified),–,13.1 µM (active)
CN(C(=O)CN1C(=O)NC(C)(CCc2ccccc2)C1=O)c1ccccc1 (stereo unspecified),38.7,–
CCc1nc(N2CCN(C(C)=O)CC2)c2c3c(sc2n1)CCCC3,0,–
CCOC(=O)C1=C(C)Nc2sc(C(=O)c3ccc(Br)cc3)c(N)c2C1c1ccc(C(=O)OC)cc1 (stereo unspecified),–,6.57 µM (active)
Clc1ccc(Cn2ncc3c(NCc4cccnc4)ncnc32)cc1,24.1,–
Cn1c(N)c(C(=O)COC(=O)COc2ccc(Cl)cc2)c(=O)n(C)c1=O,9.16,–
O=C(CNC(=O)OCc1ccccc1)NC1CCCCNC1=O (stereo unspecified),54.3,–
COC(=O)[C@@H]1CC(O)CN1C(=O)C12CC3CC(CC(C3)C1)C2 (stereo partly specified),31.1,–
NS(=O)(=O)c1ccc(CCNC(=O)CNC(=O)Cc2ccccc2)cc1,12.5,–
Cc1cccc(NC(=O)Nc2cccc(Oc3c(F)c(F)c(F)c(F)c3F)c2)c1,–,2.08 µM (active)
N#Cc1c(-c2ccccc2)cc(-c2ccccc2)nc1SCC(=O)O,35.1,–
CN(C)CCCn1c(SCc2ccc(Cl)cc2)nnc1-c1ccncc1,–,2.94 µM (active)
CCOc1ccccc1C1CC(c2ccc(Cl)cc2)Nc2nc(N)nn21 (stereo unspecified),–,10.4 µM (active)
COCCn1c(C)cc(C(=O)COC(=O)CNC(=O)c2ccco2)c1C,-4.29,–
O=C(c1ccc(S(=O)(=O)N2CCOCC2)cc1)N1CCN(c2ccccc2)CC1,-21.8,–
CCOC(=O)C1=C(C)NC2=C(C(=O)CC(C)(C)C2)C1c1ccsc1 (stereo unspecified),–,7.38 µM (active)
Cc1ccc(S(=O)(=O)N2CC(C)N(S(C)(=O)=O)C2)cc1 (stereo unspecified),15.5,–

Structure (SMILES),"activity change, negative = inhibition [%]",Potency
Cc1cccc(NC(=O)c2cccc(C(=O)Nc3cccc(C)c3C)n2)c1C,6.25,–
O=C(O)C1=NN(c2c(F)c(F)cc(F)c2F)C(=O)CC1,20.6,–
O=C(c1cc(-c2ccc(O)cc2)on1)N1CCOCC1,276,–
COCCOC1CCN(C(=O)c2ccc(OC)c(OC3CCN(C(C)C)CC3)c2)CC1,-50.9,–
COc1ccc(C(C)C)cc1S(=O)(=O)Nc1ncn[nH]1,8.09,–
CC(CCc1ccc(O)cc1)NCc1ccc(Cl)cc1Cl (stereo unspecified),22.2,–
CC(=O)c1nnn(-c2ccc(Cl)cc2C#N)c1C,0.592,–
COc1ccc(N2C(=O)C3CCCN3C2c2cccc(OC)c2)cc1 (stereo unspecified),7.91,–
COCCNC(=O)C(c1ccc(C)cc1)N(C(=O)CCC(=O)Nc1ccccn1)c1cccc(C)c1 (stereo unspecified),7.39,–
Cn1nc(C(=O)OCC(=O)N(Cc2ccccc2)C(C)(C)C)c2ccccc2c1=O,14.4,–
O=C(c1c(F)cccc1Cl)N1CCN(c2ccccn2)CC1,0.71,–
O=C(c1cccc(-n2cccc2)c1)N1CCN(S(=O)(=O)c2ccc(F)cc2)CC1,-1.15,–
COc1ccc(/C=C(\C#N)C(=O)NCCCn2ccnc2)cc1,-13.6,–
Cc1ccc(CSc2ccc(S(=O)(=O)N3CCCCC3)cn2)cc1,17.7,–
NC(=O)C1CCN(C(=O)/C(=C/c2ccco2)NC(=O)c2ccccc2)CC1,-2.21,–
COc1ccc(N=C(C)c2sc3ccccc3c2O)cc1,166,–
OCC(CO)NC1C[C@](O)(CO)[C@@H](O)[C@H](O)[C@H]1O (stereo partly specified),14.3,–
Cc1ccc(O)c(NC(=O)c2cc(-c3ccco3)on2)c1,37.5,–
Cn1cc(CNC(=O)c2ccc(OC3CCN(Cc4ccccn4)CC3)cc2)cn1,3.47,–
CCNS(=O)(=O)c1ccc(CCC(=O)N2CCN(c3ccc(OC)cc3)CC2)cc1,19.3,–
CCOc1ccc(NS(=O)(=O)c2ccc(Cl)c(C(=O)N(C)Cc3cccnc3)c2)cc1,-18.3,–
CCOC(=O)c1sc(NC(=O)c2sc(C)nc2C)nc1C,32.2,–

Structure (SMILES),"activity change, negative = inhibition [%]",Potency
CSc1nnc(NC(=O)c2nc(S(=O)(=O)Cc3ccc(C)cc3)ncc2Cl)s1,2.67,–
Cc1nc2nc(SCC(=O)Nc3cccc(F)c3)[nH]c2cc1Br,16.6,–
C#C[C@]1(O)CC[C@H]2[C@@H]3CCC4=CC(=O)CC[C@@H]4[C@H]3CC[C@@]21CC,–,7.57 µM (active)
O=C(CCc1nnc(Cc2ccc3c(c2)OCO3)o1)NCCc1ccccc1Cl,10.2,–
CCOC(=O)N1CCN(Cc2nc3c(c(=O)n(C)c(=O)n3C)n2Cc2ccccc2)CC1,–,13.1 µM (active)
CSc1nccc(NC(=O)c2ccc(C(C)(C)C)cc2)n1,13.2,–
COc1ccc(-n2nc3c(c2NC(=O)Cc2cccc(C)c2)CS(=O)C3)cc1 (stereo unspecified),-26.6,–
COC(=O)CSc1ncnc2c1cnn2-c1ccc(C)cc1C,87.9,–
COc1ccc2nc(SCC(=O)Nc3c(C)cc(C)cc3C)[nH]c2c1,0,–
Cc1ccc(S(=O)(=O)N(CC(=O)Nc2cccnc2)c2ccc(Br)cc2)cc1,-25.1,–
S=C(NCCCc1ccccc1)Nc1ccc(Br)cc1,40.7,–
CC(=O)Nc1ccc(C(=O)C(Cc2ccccc2)N(C)C)cc1 (stereo unspecified),2.69,–
COc1ccc(-n2c(O)c(C=NCC(c3ccco3)N3CCCC3)c3ccccc3c2=O)cc1OC (stereo unspecified),–,10.4 µM (active)
O=C(Nc1cccnc1)c1cc([N+](=O)[O-])ccc1Cl,–,inactive
O=[N+]([O-])c1ccc(O)c(/C=N/Nc2ccccc2[N+](=O)[O-])c1,8.78,–
Cc1ccc(-c2nnc(SCC(=O)N/N=C/c3cccs3)n2-c2ccc(C)cc2)cc1,–,13.1 µM (active)
Cc1nn(-c2ccccc2)c(Cl)c1/C=N/NC(=O)c1nn(C)cc1[N+](=O)[O-],-22,–
CCOC(=O)c1ccc(NC(=O)c2nc[nH]c2C(=O)N[C@@H](CCCCNC(=O)OC(C)(C)C)C(=O)OC(C)(C)C)cc1,–,5.86 µM (active)
